Source: ChEMBL document CHEMBL3433997, “St. Jude Leishmania screening dataset” (2016)

Tests used:
Assay type in all cases: functional
[1] = molecular target: Solute carrier family 2, facilitated glucose transporter member 1 (Homo sapiens) (UniProt P11166); assay: ST_JUDE_LEISH: Cytotoxicity at 2uM final concentration against transgenic Leishmania Mexicana promastigotes LmGLUT1 that are glucose transport deficient and complemented with the human glucose transporter GLUT1. Activity is measured by DNA content using SYBR green in vitro
[2] = molecular target: Hexose transporter 1 (Plasmodium falciparum) (UniProt O97467); assay: ST_JUDE_LEISH: Cytotoxicity at 2uM final concentration against transgenic Leishmania Mexicana promastigotes LmPfHT that are glucose transport deficient and complemented with the Plasmodium falciparum hexose transporter. Activity is measured by DNA content using SYBR green in vitro
[3] = molecular target: Glucose transporter (Leishmania mexicana) (UniProt O61059); assay: ST_JUDE_LEISH: Cytotoxicity at 2uM final concentration against transgenic Leishmania Mexicana promastigotes LmGT2 that are glucose transport deficient and complemented with the L. Mexicana glucose transporter 2. Activity is measured by DNA content using SYBR green in vitro

Sequence of Solute carrier family 2, facilitated glucose transporter member 1 (Homo sapiens) (P11166 whole entry): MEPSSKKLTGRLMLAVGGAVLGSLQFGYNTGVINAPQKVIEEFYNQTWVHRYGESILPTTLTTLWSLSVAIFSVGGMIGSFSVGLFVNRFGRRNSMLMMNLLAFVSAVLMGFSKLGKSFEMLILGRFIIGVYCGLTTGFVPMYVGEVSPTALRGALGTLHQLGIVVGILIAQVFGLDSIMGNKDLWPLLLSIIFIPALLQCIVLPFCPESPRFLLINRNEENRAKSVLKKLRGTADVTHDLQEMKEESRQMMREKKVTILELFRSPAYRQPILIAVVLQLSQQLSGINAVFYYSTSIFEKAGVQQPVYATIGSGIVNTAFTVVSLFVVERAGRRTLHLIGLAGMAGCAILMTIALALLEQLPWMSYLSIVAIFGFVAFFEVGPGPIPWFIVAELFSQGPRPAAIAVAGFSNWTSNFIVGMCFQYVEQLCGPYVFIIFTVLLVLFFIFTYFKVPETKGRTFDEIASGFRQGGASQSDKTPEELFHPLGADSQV

SMILES: CC1CNC(c2cccc(NC(=O)Nc3cccc(C4=NC(C)CN4)c3)c2)=N1 (stereo not given)
- inhibition [1]: 6.32%
- inhibition [2]: 8.33%
- inhibition [3]: 6.15%

SMILES: CCCCCN1CCCC1CNS(=O)(=O)c1ccc(C(=O)Nc2cccc(C(F)(F)F)c2)cc1 (stereo not given)
- inhibition [1]: 0.76%
- inhibition [2]: 0.61%
- inhibition [3]: 0.19%

SMILES: CC(C)c1ccc(-c2noc(SCC(=O)N3CCCCC3C)n2)cc1 (stereo not given)
- inhibition [1]: -2.1%
- inhibition [2]: 1.89%
- inhibition [3]: -2.55%

SMILES: CCCC(CNCc1cccc(OCC)c1)CNc1cc(=O)c2ccccc2[nH]1 (stereo not given)
- inhibition [1]: -0.5%
- inhibition [2]: -0.45%

SMILES: O=[N+]([O-])c1ccc2ncnc(Nc3ccc(F)c(Cl)c3)c2c1
- inhibition [1]: 2.27%
- inhibition [2]: 0.68%
- inhibition [3]: 2.32%

SMILES: COc1c(C(=O)NC2CCN(Cc3ccccc3)C2)cnc2ccccc12 (stereo not given)
- inhibition [1]: 11.8%
- inhibition [2]: 9.19%
- inhibition [3]: 8.95%

SMILES: Cc1ccc(NC(=O)N2CCCN(CCCCCNC(=O)/C=C/c3ccc(Cl)c(Cl)c3)CC2)cc1
- inhibition [1]: -1.97%
- inhibition [2]: -0.68%

SMILES: O=C(/C=C/c1ccc(Cl)c(Cl)c1)N1CCC(CCN2CCC(c3c[nH]c4ccncc34)CC2)CC1
- inhibition [1]: 3.03%
- inhibition [2]: 4.39%
- inhibition [3]: 6.65%

SMILES: COc1ccccc1N1CCN(C(C(=O)NCc2ccc3c(c2)OCO3)c2ccc(C)cc2)CC1 (stereo not given)
- inhibition [1]: -0.94%
- inhibition [2]: -0.2%

SMILES: CN(C)S(=O)(=O)c1cc(-c2ccc3nccc(-c4cccc(S(N)(=O)=O)c4)c3c2)cnc1N
- inhibition [1]: 8.3%
- inhibition [2]: 7.26%
- inhibition [3]: 7.13%

SMILES: Oc1ccc2[nH]c(-c3ccc(F)cc3F)nc2c1CN1CCC(O)(c2ccccc2)CC1
- inhibition [1]: -0.28%
- inhibition [2]: -0.92%
- inhibition [3]: 0.37%

SMILES: CC(C)c1ccc(CN2CCC(CNC(=O)c3cc(-c4cccc(F)c4)cs3)C2)cc1 (stereo not given)
- inhibition [1]: 0.2%
- inhibition [2]: -1.08%

SMILES: CO/C(=C\C=C\c1cc2cc(Cl)c(Cl)cc2[nH]1)C(=O)NCCCN1CCN(c2cccc(OCC(=O)Nc3cccc(C(=O)c4ccccc4)c3)c2)CC1
- inhibition [1]: 4.84%
- inhibition [2]: 2.82%
- inhibition [3]: 2.69%
